BoNT A protease: BoNT/A light chain protease inhibitors, primary screen, biochemical, flow cytometry, MLPCN library; multiplex microsphere protease substrate cleavage; inhibition, % at 10 µM; hit rate 0.17% among 360,000; AID 588499, 2011; also: plate controls were buffer without enzyme for full effect and enzyme alone for no effect
Autofluor counter: flagged as autofluorescent in microsphere protease counterscreen. AID 624483. hit rate 3.1% among 360,000. fluorescence intensity (no concentration beside the values). compound autofluorescence counterscreen, microsphere flow cytometry; hits give high values; in the data active = fluorescence intensity above about 16000; inconclusive = no clear call, values can overlap the other calls
Vc quorum ag: inducers of Vibrio cholerae quorum light production without autoinducers, primary screen, BH1578 luxS cqsA deficient, single point; V. cholerae BH1578 lux reporter, luminescence, 6 h; activation, % at 18.7 µM; hit rate 0.16% among 350,000; AID 588436, 2011; in the data active = activation mostly above about 9.7%, no sharp cut-off; inconclusive = no clear call, values can overlap the other calls; inactive = mostly below about 3.7%
BoNT-F LC inh: BoNT/F light chain protease inhibitors, primary screen, biochemical, flow cytometry, MLPCN library; hit rate 0.22% among 360,000; AID 588497, 2011; Multiplex microsphere protease cleavage assay; Botulinum neurotoxin type F light chain protease (Clostridium botulinum); inhibition, % at 10 µM; in the data active = inhibition above about 35%, passing the limit was not always enough; inconclusive = no clear call, values can overlap the other calls; also: plate controls were buffer without enzyme for full effect and enzyme alone for no effect
Anthrax LF prot: Bacillus anthracis LF protease inhibitors, primary screen, biochemical, multiplex microsphere, MLPCN library; Lethal factor (Bacillus anthracis), P15917; multiplex microsphere protease cleavage assay; inhibition, % at 10 µM; hit rate 0.12% among 360,000; AID 588501, 2011; also: plate controls were buffer without enzyme for full effect and enzyme alone for no effect
BJeLR viability: MLPCN primary cell-based screen for lethality selective to Ras in HRASV12 cells. BJeLR (HRASV12) viability, CellTiter-Glo ATP luminescence, 48 h. inhibition, % (concentration not given with the values). hit rate 0.17% among 300,000. AID 1554, 2009; in the data active = inhibition above about 50%; inconclusive = no clear call, values can overlap the other calls
The depositor's hits bear a star. Shown are actives, neighbours in structure and some others; about 3.7% of the full set was active somewhere. Rule as the data show it, unless noted: active = inhibition above about 30%; inconclusive = no clear call, values can overlap the other calls; inactive = below that.

What do the screens show for `CC(=O)Nc1nonc1NC(=O)CSc1ncn[nH]1`?
BoNT A protease: -5.1; Autofluor counter: 21267*; Vc quorum ag: inactive; BoNT-F LC inh: -4.9; Anthrax LF prot: -3.4; BJeLR viability: -2.6

Results for CCOC(=O)c1cc2c(c(-c3cccc(C#Cc4ccc(OC)c(OC)c4)c3)n1)[C@@H](CCO)N(S(=O)C(C)(C)C)C2 (stereo partly drawn) ?
BoNT A protease: -0.8; Autofluor counter: 6114; BoNT-F LC inh: -12.4; Anthrax LF prot: -4.8

What do the screens show for `COc1ccc(C(C)C)cc1S(=O)(=O)Nc1ccc(Cl)cn1`?
BoNT A protease: inconclusive; Autofluor counter: 22386*; Vc quorum ag: inactive; BoNT-F LC inh: -3.2; Anthrax LF prot: -1.9; BJeLR viability: -7.2

What do the screens show for `CCCCN1C(=O)NC(=O)C2(Cc3cc(C)ccc3N(C)C2)C1=O` (stereo not drawn)?
BoNT A protease: 0.2; Autofluor counter: 2947; Vc quorum ag: inactive; BoNT-F LC inh: -1.6; Anthrax LF prot: -1.8; BJeLR viability: -7.1

How did COc1ccccc1/C=C/C1=NC(=C\C=C/c2ccccc2)/C(=O)O1 do in these assays?
BoNT A protease: 29.4; Autofluor counter: 3554; Vc quorum ag: inactive; BoNT-F LC inh: 58.4*; Anthrax LF prot: 6.9

Results for O=C(c1cc(Cl)cc(Cl)c1)N1CCOCC1 ?
BoNT A protease: 1.1; Autofluor counter: 20304*; Vc quorum ag: -0.2; BoNT-F LC inh: 2.0; Anthrax LF prot: 0.5; BJeLR viability: 0.1

What do the screens show for `O=C(NCCCN1CCC(Cc2ccccc2)CC1)C1CC(=O)N(C2CCCCCC2)C1` (stereo not drawn)?
BoNT A protease: -1.4; Autofluor counter: 20812*; Vc quorum ag: -1.8; BoNT-F LC inh: -3.0; Anthrax LF prot: -2.9; BJeLR viability: -6.6

How did C[C@@H]1CCCCO[C@H](CN(C)C(=O)Nc2ccc3c(c2)OCO3)[C@@H](C)CN([C@H](C)CO)C(=O)c2cc(NS(=O)(=O)c3ccc(F)cc3)ccc2O1 do in these assays?
BoNT A protease: -0.3; Autofluor counter: 2948; Vc quorum ag: -1.1; BoNT-F LC inh: -4.0; Anthrax LF prot: 4.0

What do the screens show for `N#CC(c1ccc(N)cc1)C(CC(=O)c1ccccc1)c1ccccc1` (stereo not drawn)?
BoNT A protease: 0.1; Autofluor counter: 3523; Vc quorum ag: inactive; BoNT-F LC inh: -2.5; Anthrax LF prot: 0.7

Results for CCc1cc(C(=O)NNC(=S)NCc2ccccc2)cs1 ?
BoNT A protease: -0.2; Autofluor counter: 11564; Vc quorum ag: -0.4; BoNT-F LC inh: 0.7; Anthrax LF prot: -0.9; BJeLR viability: -2.6

How did COc1ccc(N(C(=O)c2ccco2)S(=O)(=O)c2ccccc2)cc1 do in these assays?
BoNT A protease: 1.1; Autofluor counter: 11124; Vc quorum ag: inactive; BoNT-F LC inh: 0.0; Anthrax LF prot: -3.6; BJeLR viability: -2.9

Results for Cc1ccc(NC(=O)c2ccc(-c3cc(Cl)ccc3Cl)o2)c(C)c1 ?
BoNT A protease: -0.4; Autofluor counter: 3393; Vc quorum ag: -0.4; BoNT-F LC inh: 1.2; Anthrax LF prot: -3.7

How did Cc1c(C2N3CC4(C)CN2CC(C)(C3)C4=O)c2ccccc2n1C (stereo not drawn) do in these assays?
BoNT A protease: 1.3; Autofluor counter: 22039*; Vc quorum ag: inactive; BoNT-F LC inh: 1.8; Anthrax LF prot: -9.8; BJeLR viability: -1.7

How did C=C(C)C(C)(C#CCN1CCCC1)OC(C)=O (stereo not drawn) do in these assays?
BoNT A protease: 2.5; Autofluor counter: 18876*; Vc quorum ag: 0.1; BoNT-F LC inh: 1.7; Anthrax LF prot: 0.6; BJeLR viability: 1.7

What do the screens show for `CCOc1ccc(C(=O)OCC(=O)Nc2nc(OC)cc(OC)n2)cc1OCC`?
BoNT A protease: inconclusive; Autofluor counter: 23423*; Vc quorum ag: -3.0; BoNT-F LC inh: -2.0; Anthrax LF prot: -2.5; BJeLR viability: -4.1

How did COc1ccc([C@H]2C[C@H](O)C[C@@H](CCn3cc(-c4ccccc4)nn3)O2)cc1 do in these assays?
BoNT A protease: 0.1; Autofluor counter: 6286; BoNT-F LC inh: -8.1; Anthrax LF prot: -3.9

Results for O=c1[nH]cc(F)c(=O)n1C1OC(CO)C(O)C1O (stereo not drawn) ?
BoNT A protease: 0.1; Autofluor counter: 5978; BoNT-F LC inh: -1.2; Anthrax LF prot: 1.8

What do the screens show for `Cc1ccc(N2C(=O)CC3(CCCC3)CC2=O)cc1`?
BoNT A protease: -5.2; Autofluor counter: 5109; Vc quorum ag: -0.4; BoNT-F LC inh: inconclusive; Anthrax LF prot: 31.9*; BJeLR viability: -0.2

How did O=C(Nc1cccnc1)c1c(F)cccc1F do in these assays?
BoNT A protease: inconclusive; Autofluor counter: 16636*; Vc quorum ag: inactive; BoNT-F LC inh: -2.7; Anthrax LF prot: -4.5; BJeLR viability: 3.7

What do the screens show for `Cc1ccc(Oc2ccc(NC(=O)CCC(=O)OCC(=O)c3cccs3)cc2)cc1C`?
BoNT A protease: 0.4; Autofluor counter: 16284*; Vc quorum ag: -0.2; BoNT-F LC inh: -1.4; Anthrax LF prot: -6.8; BJeLR viability: -6.6

Results for COc1ccc(C2CC(=O)N3C(=C2C#N)SCC3(O)c2ccccc2)cc1 (stereo not drawn) ?
BoNT A protease: 2.9; Autofluor counter: 19377*; Vc quorum ag: -0.5; BoNT-F LC inh: 2.2; Anthrax LF prot: -3.7; BJeLR viability: -5.8

Results for O=c1[nH]c(=S)n(Cc2ccc(F)cc2)c(O)c1C=NCc1cccnc1 ?
BoNT A protease: 0.7; Autofluor counter: 16199*; Vc quorum ag: -4.2; BoNT-F LC inh: 0.4; Anthrax LF prot: -1.5; BJeLR viability: 1.3

How did CCCN1C(=O)/C(=C2\SC(N3CCCCC3)=NC2=O)c2ccccc21 do in these assays?
BoNT A protease: 0.4; Autofluor counter: 3963; Vc quorum ag: 4.5; BoNT-F LC inh: inconclusive; Anthrax LF prot: -3.9; BJeLR viability: -20.2

Results for Fc1ccc(-c2nnc3ccccn23)cc1 ?
BoNT A protease: -0.8; Autofluor counter: 2599; Vc quorum ag: inactive; BoNT-F LC inh: -5.7; Anthrax LF prot: -0.6; BJeLR viability: -6.4

Results for N#Cc1c(N)nc2c(c1-c1ccncc1)CCCCC2 ?
BoNT A protease: -0.3; Autofluor counter: 16184*; Vc quorum ag: 3.4; BoNT-F LC inh: -1.2; Anthrax LF prot: -5.7; BJeLR viability: 0.4

How did O=C(CC1C(=O)NCCN1C(=O)Nc1ccccc1)Nc1ccc2c(c1)OCO2 (stereo not drawn) do in these assays?
BoNT A protease: -0.2; Autofluor counter: 2326; Vc quorum ag: inactive; BoNT-F LC inh: 1.2; Anthrax LF prot: -6.7; BJeLR viability: -5.3

How did CCCCN1CC(N2CCN(C(=O)c3ccco3)CC2)CS1(=O)=O (stereo not drawn) do in these assays?
BoNT A protease: -2.4; Autofluor counter: 4833; BoNT-F LC inh: -14.5; Anthrax LF prot: -18.7

What do the screens show for `CC(=O)NC(Cc1ccccc1)C(=O)N1CCN(C(=O)c2cccs2)CC1` (stereo not drawn)?
BoNT A protease: -0.5; Autofluor counter: 16669*; Vc quorum ag: 0.0; BoNT-F LC inh: -0.1; Anthrax LF prot: -2.6; BJeLR viability: -5.4

What do the screens show for `CCCCc1cc(=O)oc2c(CN(C)C)c(O)c(Cl)cc12`?
BoNT A protease: -0.4; Autofluor counter: 23705*; Vc quorum ag: -0.3; BoNT-F LC inh: -3.3; Anthrax LF prot: -1.6

Screens: PubChem, several laboratories
